Bioassay records deposited in PubChem BioAssay by National Center for Advancing Translational Sciences (NCATS).
In the library only some 12% were active in any assay of this set; here they are far more common.
Pf growth 96h = inhibits malaria parasite growth, 96 h | P. falciparum luciferase reporter growth, 96 h | AID 504834 | hit rate 6.9% among 320,000 | Potency, µM (titrated, usually from 28.7 µM), for inactives: top-dose activity change, negative = inhibition, actives largely listed as inhibitors; also: % is scaled to controls: 0 for no effect and ±100 for the full control effect
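Two parasite generations (96 h, 37 C, 5% CO2) of compound exposure in infected erythrocytes (0.05% parasitemia, 2% hematocrit). Luciferase-reporter P. falciparum; decreased luminescence indicates inhibited growth, aimed at apicoplast-acting delayed death.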
AMA1 RON2 block = inhibitors of Plasmodium falciparum AMA1-RON2 interaction; AlphaScreen AMA1-biotinylated RON2 peptide binding; Potency, µM (top dose mostly 58.2 µM), inactives show at the highest dose activity change, negative = inhibition, usual class: inhibitors; hit rate 0.2% among 360,000; AID 720542;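 also: 0% = vehicle wells and -100% = peptide control; nearly all actives have a fitted effect of over 45% in size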
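AMA1 (3D7) with his tag at 25 nM final met compounds first, then biotinylated RON2 peptide at 25 nM; detection used donor plus acceptor beads, 10 µg/mL apiece, read by AlphaScreen after 30 min at room temperature.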
NS1 function inh = blocks influenza NS1 protein function | Potency, µM (titrated, usually from 46.1 µM), for inactives: at the highest dose activity, positive = more growth | hit rate 0.4% among 270,000 | AID 2326; calls by dose curve; also: actives are rising curves; nearly all actives have a fitted effect of over 50% in size
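A cell-based growth assay was used: compounds that relieve NS1-induced slow growth of budding yeast raise OD600. Assay medium was yeast nitrogen base with ammonium sulphate and -URA supplement, pH 6.0, with 2% galactose.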
HCV inh = HCV inhibition; Potency, µM (top dose mostly 41.8 µM), for inactives: at the top dose activity change, negative = inhibition, usual class: inhibitors; Huh7.5.1 HCVcc-Cre infection, luciferase reporter, 44 h; hit rate 3.4% among 340,000; also: % is scaled to controls: 0 for no effect and ±100 for the full control effect
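Cells (1,000/well) were plated 4 h before compound, then infected with HCVcc-Cre virus (~0.5 moi). After 44 h further culture, infection was read as luciferase luminescence following a 15 min substrate incubation at room temperature.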
SARS PLP yeast = blocks SARS-CoV papain-like protease in a yeast assay; S. cerevisiae expressing SARS-CoV PLpro, growth rescue; AID 485353; hit rate 0.19% among 330,000; Potency, µM (top dose mostly 32.9 µM), inactives show at the highest dose activity, positive = growth rescue, hits mostly activators; calls by dose curve; also: 0% is about no effect; nearly all actives have a fitted effect of over 55% in size
Pf growth 48h = P. falciparum growth inhibition at 48 hours (one generation); hit rate 5.9% among 310,000; P. falciparum luciferase growth in erythrocytes, 48 h; Potency, µM (highest dose often 28.7 µM), for the others: top-dose activity change, negative = inhibition, hits mostly inhibitors; also: % is scaled to controls: 0 for no effect and ±100 for the full control effect
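Compounds are pin-transferred into medium, infected erythrocytes (2% hematocrit, 0.1% parasitemia final) are added, and plates sit one parasite generation at 37 C in 5% CO2. Detection reagent is then added and luminescence measured.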
* = called active by the depositor; ? = inconclusive; / = not tested or not shown; [ ] = another dose, or the depositor's remark. Unless noted, calls follow the shape of the dose curve; as a rule, active = well fitted curve in the direction sought with a large enough effect; inconclusive = small, poorly fitted or top-dose-only effect, or another doubt; inactive = no such curve, though single readings can be large; an effect the other way counts as inactive or inconclusive. Potency is read from the fitted curve at half-maximal effect.

SMILES	Pf growth 96h	AMA1 RON2 block	NS1 function inh	HCV inh	SARS PLP yeast	Pf growth 48h
CCN(CC)S(=O)(=O)c1cccc(S(=O)(=O)c2cccc(S(=O)(=O)N(CC)CC)c2)c1	?	14%	?	11µM*	0%	?
CCCN(CC(=O)Nc1ccccc1C)C(=O)c1ccc(C2SCCS2)cc1	15%	-8%	/	-11%	-9%	-1%
CSc1nc(-c2ccc(Cl)cc2)nn1C(=O)c1ccccc1	1.3µM*	-7%	1%	0%	-33%	99%
C/C=C(\C)C(=O)NCCN1C2=NC[C@@H](C)N2C[C@H]1Cc1ccc(O)cc1	50%	6%	2%	-11%	1%	51%
COCCN(CCOC)Cc1cc(=O)oc2cc3c(cc12)CCC3	-27%	-6%	-18%	?	-3%	-17%
CCOC(=O)c1c(NC(=O)CSc2nnc(C)s2)sc2c1CCC(C)C2 (stereo unspecified)	16%	-10%	-8%	11µM*	-2%	12µM*
OC1(c2cccc(C(F)(F)F)c2)CCN(c2ccc(-c3ccccc3)nn2)CC1	3.7µM*	-2%	3%	?	-4%	118%
Cc1cccc(OCC(=O)Oc2ccc(Cl)cc2)c1	/	29%	/	8%	/	/
CCOc1cc(S(=O)(=O)NCCc2cccc(C)c2)c(OCC)cc1-n1cnnn1	6.6µM*	4%	-35%	-17%	-3%	9.3µM*
Cc1ccc(C(=O)NCCN2C3=NC[C@H](Cc4ccc(O)cc4)N3C[C@H]2Cc2ccc(O)cc2)cc1Br	2.9µM*	-26%	-1%	-7%[8.37 µM]	0%	4.1µM*
CC(=O)c1ccc(S(=O)(=O)N2CCN(C(=O)c3ccc(COc4ccccc4)o3)CC2)cc1	?	-6%	/	?	-1%	?
CC1CN(Cc2ccccc2)C(C)CC1O (stereo unspecified)	1%	-4%	4%	23%	0%	10%
CC(C)(C)C(=O)NCCCC(=O)O	-11%	/	/	/	/	?
O=C1C(NS(=O)(=O)c2cccs2)=C(N2CCN(c3cccc(Cl)c3)CC2)C(=O)c2ccccc21	/	?	1%	2%	4%	12µM*
CCCNC(=O)[C@@H]1CCCN1C(=O)[C@@H]1Cc2ccccc2CN1	19%	3%	8%	9%	0%	1%[0.00184 µM]
O=C(CSc1nc2cc(S(=O)(=O)N3CCOCC3)ccc2o1)NC1CCCc2ccccc21 (stereo unspecified)	?	20%	-68%	?	-2%	9.3µM*
CCN1C/C(=C/c2ccc(OC)c(O)c2)C(=O)/C(=C/c2ccc(OC)c(O)c2)C1	1.7µM*	-1%	/	?	-3%	2.6µM*
Cc1ccc(-c2nn(-c3ccccc3)cc2C=O)o1	63%	-12%	/	0%	-6%	176%
O=C(Nc1ccccc1)N1CCSc2cc(Cl)ccc21	?	1%	-1%	2%	-4%	3%
Cc1ccc(C)c(NC(=O)C2CCCN(S(=O)(=O)c3c(C)noc3/C=C/N(C)C)C2)c1 (stereo unspecified)	2%	-9%	21%	-27%	0%	?
O=C(O)C[C@H]1c2cc(F)ccc2S(=O)(=O)N1C1CCN(Cc2ccccc2)CC1	/	-3%	/	19%	/	/
CSc1cccc(NC(=S)N2CCCN(Cc3cccc(Cl)c3)C2)c1	40%	16%	/	?	0%	10µM*
O=[N+]([O-])c1ccc(N=Nc2ccc(O)cc2O)cc1	0.33µM*	15%	-30%	?	-30%	/
Cn1c(Cn2cnc([N+](=O)[O-])n2)nnc1SCC(=O)Nc1ccccc1	2.9µM*	30%	12%	-1%	13%	14%
Cc1cccc(NC(=O)C(=O)NCC2CCCO2)c1 (stereo unspecified)	10%	2%	-4%	0%	0%	143%
CC(C)Nc1nnc(SCC(=O)c2c(N)n(Cc3ccccc3)c(=O)n(C)c2=O)s1	9.3µM*	11%	19%	-1%	3%	?
